Data: a collection of fitness landscapes (doi:10.1016/j.celrep.2020.107928)
The full ranking holds about 81,000 sequences; the median of “one-hybrid fitness for binding parS DNA” is about -0.17, and the highest 2% start at about 0.51. The sample holds the highest values, similar sequences and a random draw of the others, so the mix is not that of the screen.

B1: Caulobacter ParB omega fusion; a variant is named by its letters at X, in order, B8GW30 (parent)
chain: MESVVVGEPGMSEGRRGLGRGLSALLGEVDAAPAQAPGEQLGGSREAPIEILQRNPDQPRRTFREEDLEDLSNSIREKGVLQPILVRPSPDTAGEYQIVAGERAWRAAQRAGLKTVPIMVRELDDLAVLEIGIIENVQRADLNVLEEALSYKVLMEKFERTQENIAQTIGKSXSHVANXMRLLXLPDEVQSYLVSGELTAXHARAIAAAADPVALAKQIIEGGLSVRETEALARKAPNLSAGKSKGGRPPRVKDTDTQALESDLSSVLGLDVSIDHRGSTGTLTITYATLEQLDDLCNRLTRGI

Variants of: B1
Test: one-hybrid fitness for binding parS DNA (scaled: cognate 1, non-cognate 0); higher = stronger binding
Conditions: with parS DNA site
In short: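 Caulobacter ParB libraries with four specificity codons randomised were screened by bacterial one-hybrid selection in the E. coli USO strain, using a HIS3 reporter whose site lies 19 bp from the promoter. Selection ran for 48 hours at 37°C on M9 lacking histidine, with 0.1 mM IPTG and 5 mM 3-AT. Plasmids were Illumina-sequenced before and after selection, three replicate libraries were pooled, and variants with under 10 reads were dropped. Fitness is the log change in each variant's read ratio to wild type, rescaled against the cognate and non-cognate sites.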

Row | Variant | one-hybrid fitness for binding parS DNA
1 | ECVT | ≤ 0.2
2 | WSQP | ≤ 0.2
3 | VYQR | ≤ 0.2
4 | KDPE | ≤ 0.2
5 | DISI | ≤ 0.2
6 | KTLW | ≤ 0.2
7 | RCCG | 1.03
8 | RLCM | 0.342
9 | RPCG | ≤ 0.2
10 | RLCF | 0.27
11 | RLCG | 1
12 | RECG | 0.221
13 | PASK | ≤ 0.2
14 | CNGG | ≤ 0.2
15 | SRGF | ≤ 0.2
16 | AQNP | ≤ 0.2
17 | TPWY | ≤ 0.2
18 | KCYT | ≤ 0.2
19 | VISS | ≤ 0.2
20 | QETP | ≤ 0.2
21 | PTTA | ≤ 0.2
22 | DTNY | ≤ 0.2
23 | RYMD | ≤ 0.2
24 | RYMC | 0.994
25 | RYML | ≤ 0.2

Row | Variant | one-hybrid fitness for binding parS DNA
26 | RYMQ | ≤ 0.2
27 | RYMT | 0.887
28 | RYMN | 0.395
29 | RYMH | ≤ 0.2
30 | RYMR | ≤ 0.2
31 | RYMK | ≤ 0.2
32 | RYMP | ≤ 0.2
33 | RYMS | 0.963
34 | RYMG | 0.971
35 | LCMG | ≤ 0.2
36 | NWQY | ≤ 0.2
37 | NQMR | ≤ 0.2
38 | DFGS | ≤ 0.2
39 | NLVV | ≤ 0.2
40 | TGGR | ≤ 0.2
41 | HAMN | ≤ 0.2
42 | WKPV | ≤ 0.2
43 | DGVM | ≤ 0.2
44 | RPCN | ≤ 0.2
45 | APGA | ≤ 0.2
46 | LMVR | ≤ 0.2
47 | EFNL | ≤ 0.2
48 | WIWS | ≤ 0.2
49 | RPCC | ≤ 0.2
50 | RCCC | 0.959

Row | Variant | one-hybrid fitness for binding parS DNA
51 | RSCD | ≤ 0.2
52 | RDCC | ≤ 0.2
53 | RSCP | ≤ 0.2
54 | RSCC | 0.915
55 | RRPQ | ≤ 0.2
56 | RRPG | 0.891
57 | RRIG | 0.908
58 | RRPF | ≤ 0.2
59 | RRIP | ≤ 0.2
60 | RRIM | ≤ 0.2
61 | TAAL | ≤ 0.2
62 | KHMS | ≤ 0.2
63 | RYTH | ≤ 0.2
64 | RYTT | 0.884
65 | RYTY | 0.429
66 | RYTR | ≤ 0.2
67 | RYTM | 0.295
68 | RYTC | 0.903
69 | RYTS | 0.904
70 | RYTN | 0.429
71 | RYTP | ≤ 0.2
72 | RYTK | ≤ 0.2
73 | RYTD | ≤ 0.2
74 | RYTG | 0.992
75 | RFHK | ≤ 0.2

Row | Variant | one-hybrid fitness for binding parS DNA
76 | NTHH | ≤ 0.2
77 | YAER | ≤ 0.2
78 | SRAR | ≤ 0.2
79 | DHRG | ≤ 0.2
80 | WTKG | ≤ 0.2
81 | TPGV | ≤ 0.2
82 | PQLQ | ≤ 0.2
83 | KWFG | ≤ 0.2
84 | RWAG | 0.72
85 | RWAM | ≤ 0.2
86 | RWAF | ≤ 0.2
87 | RWFK | ≤ 0.2
88 | RWFG | 0.615
89 | TYPT | ≤ 0.2
90 | MSSI | ≤ 0.2
91 | DTPG | ≤ 0.2
92 | HKES | ≤ 0.2
93 | ANPQ | ≤ 0.2
94 | WNSC | ≤ 0.2
95 | RNNS | 0.969
96 | RNDN | 0.226
97 | RNNP | ≤ 0.2
98 | RNDS | 0.823
99 | RNDP | ≤ 0.2
100 | RNND | ≤ 0.2

Row | Variant | one-hybrid fitness for binding parS DNA
101 | HDLV | ≤ 0.2
102 | IGRI | ≤ 0.2
103 | WCIS | ≤ 0.2
104 | PFSI | ≤ 0.2
105 | AYDD | ≤ 0.2
106 | RKYN | 0.297
107 | RKLY | 0.402
108 | RKLG | 0.964
109 | RKYG | 0.952
110 | RKGG | 0.937
111 | RKGH | ≤ 0.2
112 | RKQG | 0.913
113 | RKQM | ≤ 0.2
114 | RKLK | ≤ 0.2
115 | RKYD | ≤ 0.2
116 | RKGP | ≤ 0.2
117 | RKQR | ≤ 0.2
118 | ASNF | ≤ 0.2
119 | STMD | ≤ 0.2
120 | THAI | ≤ 0.2
121 | HFAT | ≤ 0.2
122 | VNIM | ≤ 0.2
123 | GRPC | ≤ 0.2
124 | ANQN | ≤ 0.2
125 | HYCT | ≤ 0.2

Row | Variant | one-hybrid fitness for binding parS DNA
126 | RKCG | 0.971
127 | RKRP | ≤ 0.2
128 | RKHG | 0.925
129 | RKCQ | ≤ 0.2
130 | RKCM | 0.286
131 | RKRG | 0.851
132 | RKHR | ≤ 0.2
133 | RKHF | ≤ 0.2
134 | RKRD | ≤ 0.2
135 | QYTT | ≤ 0.2
136 | HLKG | ≤ 0.2
137 | TWTY | ≤ 0.2
138 | QNAG | ≤ 0.2
139 | GTTH | ≤ 0.2
140 | SETA | ≤ 0.2
141 | TDDG | ≤ 0.2
142 | QFHD | ≤ 0.2
143 | RMDT | 0.794
144 | RMRQ | ≤ 0.2
145 | RMRM | 0.379
146 | RMGT | 0.937
147 | RMNF | 0.237
148 | RMRT | 0.812
149 | RMDL | ≤ 0.2
150 | RMDF | 0.223

Row | Variant | one-hybrid fitness for binding parS DNA
151 | RMND | ≤ 0.2
152 | RMNT | 0.904
153 | RMGK | ≤ 0.2
154 | RMGF | 0.269
155 | GTPS | ≤ 0.2
156 | EHHI | ≤ 0.2
157 | KHQH | ≤ 0.2
158 | PMNI | ≤ 0.2
159 | RECV | ≤ 0.2
160 | NATT | ≤ 0.2
161 | LRNV | ≤ 0.2
162 | MRHY | ≤ 0.2
163 | KGRF | ≤ 0.2
164 | YADG | ≤ 0.2
165 | YTRC | ≤ 0.2
166 | QWHV | ≤ 0.2
167 | RMQP | ≤ 0.2
168 | RMQD | 0.318
169 | RMSF | 0.258
170 | RMST | 0.945
171 | RMQT | 0.921
172 | RMYD | ≤ 0.2
173 | RMSM | 0.37
174 | RMYP | ≤ 0.2
175 | RMYT | 0.923

Row | Variant | one-hybrid fitness for binding parS DNA
176 | VHYL | ≤ 0.2
177 | ADVS | ≤ 0.2
178 | GAPV | ≤ 0.2
179 | SQVL | ≤ 0.2
180 | AMKY | ≤ 0.2
181 | GIMG | ≤ 0.2
182 | SACQ | ≤ 0.2
183 | RWLW | ≤ 0.2
184 | RMFD | ≤ 0.2
185 | RMFS | 1.07
186 | RMFP | ≤ 0.2
187 | RMAH | 0.282
188 | RMAN | 0.46
189 | RMAS | 0.991
190 | PWEY | ≤ 0.2
191 | LATA | ≤ 0.2
192 | RLDI | ≤ 0.2
193 | ENYW | ≤ 0.2
194 | AEQK | ≤ 0.2
195 | RYFS | 1.02
196 | RYFP | ≤ 0.2
197 | RYAP | ≤ 0.2
198 | RYAS | 0.917
199 | RYFN | 0.425
200 | RYAH | ≤ 0.2

Row | Variant | one-hybrid fitness for binding parS DNA
201 | PWFC | ≤ 0.2
202 | RMRS | 0.868
203 | RMLH | 0.275
204 | RMDY | 0.405
205 | RMRN | 0.418
206 | RMDD | ≤ 0.2
207 | RMDS | 1.02
208 | RMLN | 0.439
209 | RMDP | ≤ 0.2
210 | RMNY | 0.529
211 | RMLS | 1.04
212 | RMRP | ≤ 0.2
213 | FDLP | ≤ 0.2
214 | LARN | ≤ 0.2
215 | YKTN | ≤ 0.2
216 | PMMG | ≤ 0.2
217 | TDRN | ≤ 0.2
218 | IALI | ≤ 0.2
219 | HAQR | ≤ 0.2
220 | LQQY | ≤ 0.2
221 | RMYS | 1.01
222 | RMYN | 0.47
223 | RMNP | ≤ 0.2
224 | RMNH | 0.287
225 | RMYH | 0.234

Row | Variant | one-hybrid fitness for binding parS DNA
226 | RMNS | 0.911
227 | AHEC | ≤ 0.2
228 | EPSR | ≤ 0.2
229 | TPDV | ≤ 0.2
230 | PQMC | ≤ 0.2
231 | RNTN | 0.357
232 | RNTR | ≤ 0.2
233 | RNTH | ≤ 0.2
234 | RNTC | 0.865
235 | RNTG | 0.908
236 | RNTD | ≤ 0.2
237 | RNTK | ≤ 0.2
238 | RNTY | 0.368
239 | RNTM | 0.233
240 | RNTP | ≤ 0.2
241 | RNTT | 0.746
242 | RNTS | 0.964
243 | NCAN | ≤ 0.2
244 | MWTR | ≤ 0.2
245 | DRQW | ≤ 0.2
246 | ADQL | ≤ 0.2
247 | NGAG | ≤ 0.2
248 | HAPM | ≤ 0.2
249 | HNLP | ≤ 0.2
250 | SYAS | ≤ 0.2

Row | Variant | one-hybrid fitness for binding parS DNA
251 | RFDG | 0.814
252 | RFDD | ≤ 0.2
253 | DFNG | ≤ 0.2
254 | NFNG | ≤ 0.2
255 | AFDG | ≤ 0.2
256 | RFNG | 1
257 | LMSV | ≤ 0.2
258 | AAST | ≤ 0.2
259 | SSPQ | ≤ 0.2
260 | THVR | ≤ 0.2
261 | DHYT | ≤ 0.2
262 | GFSS | ≤ 0.2
263 | RYVR | ≤ 0.2
264 | RYKT | 0.708
265 | RYKN | 0.394
266 | RYVT | 0.716
267 | RYVK | ≤ 0.2
268 | RYKH | ≤ 0.2
269 | HYNK | ≤ 0.2
270 | QWNN | ≤ 0.2
271 | PIAM | ≤ 0.2
272 | LLNT | ≤ 0.2
273 | MIIT | ≤ 0.2
274 | IARP | ≤ 0.2
275 | RGVW | ≤ 0.2

Row | Variant | one-hybrid fitness for binding parS DNA
276 | RCKM | 0.402
277 | RRVM | ≤ 0.2
278 | RRVN | 0.268
279 | RRKS | 0.684
280 | RRKM | 0.802
281 | RRDM | ≤ 0.2
282 | RRKP | 0.338
283 | RRKN | 0.84
284 | RCKN | 0.463
285 | RRNM | 0.656
286 | RCNM | 0.349
287 | RRKD | ≤ 0.2
288 | IVNW | ≤ 0.2
289 | TART | ≤ 0.2
290 | ACQS | ≤ 0.2
291 | MKRG | ≤ 0.2
292 | RCRM | 0.365
293 | RRRM | 0.762
294 | RRYM | 0.206
295 | RCKH | ≤ 0.2
296 | RRVS | 0.708
297 | RRVH | ≤ 0.2
298 | RRVD | ≤ 0.2
299 | RRKH | 0.623
300 | RRVP | ≤ 0.2

Row | Variant | one-hybrid fitness for binding parS DNA
301 | GKVS | ≤ 0.2
302 | NRQG | ≤ 0.2
303 | ATIC | ≤ 0.2
304 | YVNR | ≤ 0.2
305 | QQAI | ≤ 0.2
306 | RVIA | 0.522
307 | NVWA | ≤ 0.2
308 | PVHA | ≤ 0.2
309 | SVIA | ≤ 0.2
310 | RVPA | 0.324
311 | RVWA | 0.616
312 | RVSA | 0.581
313 | RVHA | 0.552
314 | PVSA | ≤ 0.2
315 | DVWA | ≤ 0.2
